Laboratory results as given in PubChem BioAssay AID1159580 (chemical genetic matrix, 2015).
Values joined by “and” are separate entries in the source; they are usually repeats but may differ in a detail not shown here. Equal values may be shown once. Hit rate of the full screen: of about 5,500 compounds, about 2,000 (36%) were called active. Inconclusive results (about 18%) are left out. Cut-off read from the data, not from the text of the source: active = normalized growth mostly below about 0.91 (no sharp cut-off); inconclusive = no clear call, values can overlap the other calls; inactive = mostly above about 0.92. The list shows a part of the results.

Test: chemical genetic growth profiling, strain panel (AID 1159580);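 note: tested at 20 µM; growth read once vehicle control cultures reached saturation at 30 °C; 1 = growth at the plate median or of vehicle wells; lower values mean less growth of the strain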
Conditions: S. cerevisiae deletion strains, growth OD

Measured: normalized growth

O=C(O)c1ccccc1OP(=O)(O)O
inactive: locus YAL021C, strain ccr4, active compounds read low 0.962 | locus YAL026C, strain drs2, active compounds read low 1.01 | locus YAL030W, strain snc1, active compounds read low 1 | locus YBL061C, strain skt5, active compounds read low 1.01 | locus YBR009C, strain hhf1, active compounds read low 1.03 | locus YBR021W, strain FUR4, active compounds read low 1.01 | locus YBR023C, strain chs3, active compounds read low 1.01 | locus YBR171W, strain sec66, active compounds read low 1.01 | locus YBR229C, strain ROT2, active compounds read low 1.01 | locus YBR231C, strain swc5, active compounds read low 1.02 | locus YBR279W, strain paf1, active compounds read low 1 | locus YCL011C, strain gbp2, active compounds read low 1.01 | locus YCL016C, strain dcc1, active compounds read low 1 | locus YCL029C, strain bik1, active compounds read low 0.994 | locus YCL061C, strain MRC1, active compounds read low 1 | locus YCL069W, strain vba3, active compounds read low 0.997 | locus YCR088W, strain abp1, active compounds read low 1.01 | locus YDL005C, strain med2, active compounds read low 1 | locus YDL035C, strain GPR1, active compounds read low 1.01 | locus YDL040C, strain nat1, active compounds read low 0.996 | locus YDL074C, strain BRE1, active compounds read low 1.02 | locus YDL101C, strain DUN1, active compounds read low 1.02 | locus YDL134C, strain PPH21, active compounds read low 1.02 | locus YDL185W, strain tfp1, active compounds read low 0.976 | locus YDL192W, strain arf1, active compounds read low 0.989 | locus YDR001C, strain nth1, active compounds read low 0.993 | locus YDR069C, strain doa4, active compounds read low 1.02 | locus YDR101C, strain arx1, active compounds read low 1.01 | locus YDR137W, strain rgp1, active compounds read low 0.987 | locus YDR150W, strain NUM1, active compounds read low 1.01 | locus YDR159W, strain sac3, active compounds read low 1.02 | locus YDR162C, strain NBP2, active compounds read low 1.02 | locus YDR195W, strain ref2 1.01 | locus YDR297W, strain sur2, active compounds read low 1 | locus YDR318W, strain mcm21, active compounds read low 0.992 | locus YDR334W, strain swr1, active compounds read low 1 | locus YDR335W, strain msn5, active compounds read low 1.01 | locus YDR388W, active compounds read low 0.987 | locus YDR392W, strain spt3, active compounds read low 0.979 | locus YDR502C, strain sam2, active compounds read low 0.994 | locus YEL003W, strain gim4, active compounds read low 1.01 | locus YEL037C, strain rad23, active compounds read low 0.997 | locus YEL061C, strain CIN8 (second series), active compounds read low 1.01 | locus YEL061C, strain CIN8, active compounds read low 1.01 | locus YER015W, strain faa2, active compounds read low 1.01 | locus YER016W, strain bim1, active compounds read low 1 | locus YER110C, active compounds read low 0.992 | locus YER111C, strain swi4, active compounds read low 1.01 | locus YER155C, strain BEM2 (second series), active compounds read low 1.05 | locus YER155C, strain BEM2, active compounds read low 1.01 | locus YER167W, strain BCK2, active compounds read low 1.01 | locus YFR010W, strain ubp6, active compounds read low 1.03 | locus YGL078C, strain dbp3, active compounds read low 0.997 | locus YGL086W, strain mad1, active compounds read low 0.996 | locus YGL167C, strain pmr1, active compounds read low 1.01 | locus YGL173C, strain kem1, active compounds read low 1.01 | locus YGL227W, strain vid30, active compounds read low 1.01 | locus YGL240W, strain doc1, active compounds read low 1.02 | locus YGL248W, strain PDE1, active compounds read low 1.02 | locus YGL253W, strain hxk2, active compounds read low 1.04 | locus YGR135W, strain pre9, active compounds read low 0.988 | locus YGR252W, strain gcn5, active compounds read low 0.97 | locus YHR013C, strain ard1, active compounds read low 0.997 | locus YHR027C, strain rpn1, active compounds read low 1 | locus YHR030C, strain SLT2, active compounds read low 1.01 and 0.96 | locus YHR079C, strain IRE1 (second series), active compounds read low 0.996 | locus YHR079C, strain IRE1, active compounds read low 0.95 | locus YHR094C, strain hxt1, active compounds read low 0.991 | locus YHR129C, strain ARP1, active compounds read low 1.01 | locus YHR142W, strain chs7, active compounds read low 0.958 | locus YHR200W, strain rpn10, active compounds read low 0.995 | locus YIL066C, strain RNR3, active compounds read low 1.02 | locus YIL073C, strain SPO22, active compounds read low 0.999 | locus YIL125W, strain kgd1, active compounds read low 0.987 | locus YIR030C, strain dcg1, active compounds read low 0.995 | locus YJL092W, strain hpr5, active compounds read low 1 | locus YJL095W, strain BCK1 (second series), active compounds read low 1 | locus YJL095W, strain BCK1, active compounds read low 1.03 and 0.973 | locus YJL115W, strain asf1, active compounds read low 0.99 | locus YJL129C, strain trk1, active compounds read low 1 | locus YJL134W, strain LCB3, active compounds read low 1 | locus YJL154C, strain vps35, active compounds read low 0.996 | locus YJL164C, strain tpk1, active compounds read low 0.981 | locus YJL166W, strain qcr8, active compounds read low 1.01 | locus YJL168C, strain set2, active compounds read low 0.986 | locus YJL187C, strain SWE1 (second series), active compounds read low 1.02 | locus YJL187C, strain SWE1, active compounds read low 0.997 | locus YJR043C, strain POL32, active compounds read low 1.01
